Reference: PubChem BioAssay (NCI)
About 83,000 compounds went through this panel and 20% of them were active in at least one assay; those are over-represented in the sample as a whole.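 48-hour exposure, single concentration, 96-well plates; percent growth endpoint where 0 means no net growth. Active: below 10.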 A number with no mark means an inactive call. The source made the active and inactive calls.

Tests used:
Assay in all cases: NCI-60 one-dose screen, 48 h (100 = growth as untreated, 0 = no growth, -100 = all killed)
Details in all cases: 10 µM
K-562 leukemia = test system: K-562 leukemia
MALME-3M melanoma = test system: MALME-3M melanoma
MDA-MB-231 breast = test system: MDA-MB-231 breast
RXF 393 renal = test system: RXF 393 renal
SF-268 CNS = test system: SF-268 CNS
SF-295 CNS = test system: SF-295 CNS
SF-539 CNS = test system: SF-539 CNS
UACC-257 melanoma = test system: UACC-257 melanoma
M14 melanoma = test system: M14 melanoma
HCT-15 colon = test system: HCT-15 colon
HT29 colon = test system: HT29 colon
SNB-75 CNS = test system: SNB-75 CNS
SNB-19 CNS = test system: SNB-19 CNS
U251 CNS = test system: U251 CNS
PC-3 prostate = test system: PC-3 prostate
SK-MEL-5 melanoma = test system: SK-MEL-5 melanoma
UACC-62 melanoma = test system: UACC-62 melanoma
LOX IMVI melanoma = test system: LOX IMVI melanoma
SK-MEL-28 melanoma = test system: SK-MEL-28 melanoma
SK-MEL-2 melanoma = test system: SK-MEL-2 melanoma

SMILES	growth (K-562 leukemia)	growth (MALME-3M melanoma)	growth (MDA-MB-231 breast)	growth (RXF 393 renal)	growth (SF-268 CNS) [%]	growth (SF-295 CNS)	growth (SF-539 CNS)	growth (UACC-257 melanoma) [%]	growth (M14 melanoma)	growth (HCT-15 colon)	growth (HT29 colon)	growth (SNB-75 CNS) [%]	growth (SNB-19 CNS) [%]	growth (U251 CNS)	growth (PC-3 prostate) [%]	growth (SK-MEL-5 melanoma)	growth (UACC-62 melanoma)	growth (LOX IMVI melanoma)	growth (SK-MEL-28 melanoma) [%]	growth (SK-MEL-2 melanoma)
COc1ccc(S(=O)(=O)Nc2c(/C=C\c3cc(OC)c(OC)c(OC)c3)ccc(OC)c2O)cc1	12.3%	61.5%	5.46% (active)	33.5%	13.3	3.31% (active)	-28.9% (active)	32.4	2.65% (active)	7.33% (active)	11.7%	31.3	48.5	6.01% (active)	30.5	-17% (active)	38.6%	15.5%	58.2	3.84% (active)
COc1ccc(-c2csc(NC(=O)CSc3nc(C)c(-c4ccccc4)n3Nc3ccccc3)n2)cc1	24.8%	60.4%	65.8%	63.9%	44.7	-9.42% (active)	72.7%	89.3	50.4%	44.2%	67.7%	49	82.7	61.7%	34	54.4%	47%	36.8%	89.6	82%
O=C(CSSCC(=O)c1ccc(Cl)cc1)c1ccc(Cl)cc1	52.9%	39.7%	92.8%	99.7%	61	35.9%	68.4%	59.2	82.2%	87.2%	92.6%	62	52.8	53.7%	61.1	29.7%	57.8%	40.7%	59.5	79.5%
CC/C(=C(/c1ccc(OCCN(C)C)cc1)c1ccc(OC(=O)CCC(=O)c2c(C)[nH]c(/C=C3\N=C(c4ccc[nH]4)C=C3OC)c2C)cc1)c1ccccc1	0.3% (active)	-9.96% (active)	-30% (active)	15.2%	31.2	33.5%	49.7%	45.5	-66.6% (active)	3.7% (active)	6.7% (active)	28.3	72.7	12.5%	19.3	2.36% (active)	-13.8% (active)	-45% (active)	62.1	-11.4% (active)
CCN(CC)CCNC(=O)c1ccc(NC(C)=O)cc1	99.2%	103%	91.8%	109%	109	104%	107%	117	109%	101%	102%	112	98.1	93.9%	104	103%	94.2%	95.3%	118	115%
O=C(c1cccs1)c1ccccc1Cc1ccccc1	98.2%	110%	88.6%	99.5%	115	98.3%	112%	92.8	118%	103%	96.6%	94.4	90.4	92.5%	87.7	97.9%	90.1%	103%	101	96.1%
O=C1C(=O)c2ccccc2C(O)=C1CCCc1ccc(C2CCCCCC2)cc1	23.7%	13.5%	68.4%	68.1%	53.9	-0.205% (active)	37.9%	44	49.3%	25.2%	28.5%	49.3	52.8	46.1%	20.9	25.2%	46.6%	16.5%	49.7	88.1%
COc1ccc(-c2cc(-c3ccc(N(C)C)cc3)c(C#N)c(N3CCCC3)n2)cc1	69.3%	122%	64.1%	-2.09% (active)	96.7	93.8%	88.8%	88	73.3%	71.4%	63.2%	99.7	90.1	86%	82.2	58.5%	102%	34.2%	93.4	84%
CCOC(=O)N1C/C(=C/c2ccc(OC)cc2)C(=O)/C(=C/c2ccc(OC)cc2)C1	-2.17% (active)	34.2%	30.6%	-44.4% (active)	38.2	24.5%	39.4%	42.9	-40.8% (active)	3.06% (active)	-58.4% (active)	48.8	78	12%	46.5	21.6%	44.6%	-72.2% (active)	58.6	75.1%
